Source: PubChem (University of Kansas High Throughput Screening Laboratory)
Pf apPOL inh: Pf-apPOL DNA polymerase inhibition | Recombinant Pf-apPOL, molecular beacon fluorescence, 1.5 h | inhibition, % at 10 µM | 210,000 tested, 0.25% active
mHTT-CaM PPI inh: inhibitors of human mutant huntingtin-calmodulin interaction; P42858; AlphaScreen His-mHTT/GST-CaM binding, luminescence; inhibition, % at 15 µM; 190,000 tested, 3.6% active; AID 1671202;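 also: 0% = both proteins with DMSO and 100% = one protein alone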
An asterisk follows results filed as active; . = no result shown. Compounds with a hit are over-represented: about 3.6% of the library has one in this group of screens. Rule as the data show it: active = inhibition above about 50%; inactive = the rest.

SMILES	Pf apPOL inh	mHTT-CaM PPI inh
CCN(CC)C(=O)CC(c1ccc(OC)cc1)c1c(OC)cc(OC)c2c(-c3ccccc3)cc(=O)oc12 (centres undefined)	9	88*
Cc1cccc(NC(=O)c2cc3c(CO)cnc(C)c3oc2=Nc2cccc(Cl)c2)c1	-8	-1
CC1=C(C(=O)Nc2ccc(Cl)cc2)C(c2cccc([N+](=O)[O-])c2)n2c(nc3ccccc32)N1 (centres undefined)	4	72*
Cc1cccc2oc(-c3cc(N=Cc4cccc([N+](=O)[O-])c4)ccc3O)nc12	-2	2
O=C(NCC1CCN(S(=O)(=O)C2CC2)CC1)C(=O)NCC1CCCO1 (centres undefined)	-5	-18
CC(C)(C)NCCCOc1ccc(Br)cc1Cl	-7	-6
Cc1nc2c(C(=O)NCc3ccc(F)cc3)cnn2c(C)c1Cc1ccc(F)cc1	-8	51*
CC(C)CN1CCC(C(=O)N(CCO)Cc2ccccc2)CC1	-4	3
O=C(NCCOCc1ccccc1)c1ccccc1Cl	-5	-7
COc1ccc([C@H]2C[C@H](n3cc(-c4ccc(F)cc4)nn3)[C@@H](O)CN2Cc2cccs2)cc1	-3	63*
CC(=O)Oc1ccc2c(=O)c(-c3ccc(Br)cc3)coc2c1	-5	0
CCc1ccc(N(CC)C(=O)c2ccc3[nH]c4c(c3c2)CN(C(C)=O)CC4)cc1	-2	68*
COc1cc(O)c(C(CC(=O)N2CCN(c3ccccc3)CC2)c2ccc(N(C)C)cc2)c(OC)c1 (centres undefined)	-6	74*
COc1cc(Br)c(/C=C/c2ccc3cccc(O)c3n2)cc1OC	-5	35
COc1ccc(C(=S)NN)cc1	.	58*
O=C1NC(=Nc2ccccc2)S/C1=C/c1cccc(O)c1	-2	25
Cc1ccc(C)n1-c1ccc(C(=O)NNC(=O)c2ccc3nccnc3c2)cc1	45	.
Cc1cc2c(cc1C)NC(CC(=O)Nc1ccccc1C)C(=O)N2 (centres undefined)	-2	5
COc1cc(O)c(C(CCN2CCN(c3ccccc3)CC2)c2ccc3c(c2)OCO3)c(OC)c1 (centres undefined)	-2	82*
C[C@@H](c1ccccc1)N1C[C@@H](COCc2ccccc2)Oc2cc(N3CC[C@@H](N(C)C)C3)ccc2S1(=O)=O	-4	100*
CCCC1c2cccn2CCN1C(=O)Nc1ccc(F)cc1 (centres undefined)	-5	9
COc1cc(Cl)c(C)cc1NC(=O)c1cc(S(=O)(=O)N2CCCCCC2)ccc1F	-4	6
O=c1c(OS(=O)(=O)c2ccccc2)c(-c2ccccc2)oc2ccccc12	-8	.
CN(Cc1ccccc1)C(=O)c1cc2c(s1)N(C)CCC2	1	9
CCOc1ccccc1NC(=O)N1CCCC1c1ccccc1Cl (centres undefined)	-3	-5
SMILES	Pf apPOL inh	mHTT-CaM PPI inh
CCNc1cc(N2CCCC(CCC(=O)NC3CCN(C(=O)OCC)CC3)C2)ncn1 (centres undefined)	-11	2
COc1ncc(C(=O)N2CCN(c3cccc(Cl)c3)CC2)cn1	-1	0
Cc1noc(C2CN(C(=O)c3ccc4[nH]ccc4c3)CC2C)n1 (centres undefined)	-3	-4
COc1cc(OC)cc(-c2nnc(NC(=O)c3ccc(S(=O)(=O)N(C)C)cc3)o2)c1	-2	6
CCCC1(CO)CCCN1C(=O)c1ccc2cc[nH]c2c1 (centres undefined)	25	55*
Nc1nc2n(n1)C(c1ccc(Cl)cc1)CC(c1ccccc1)N2 (centres undefined)	-7	8
CN(CCNC(=O)CC1CCN(C(=O)C2CCCCC2)CC1)C1CCCCC1	-9	-7
CN(Cc1ccccc1)S(=O)(=O)c1cc(C(=O)Nc2ccc(F)c(F)c2)ccc1F	27	-1
COc1ccc(N2CC(c3nnc(NC(=O)c4ccc(C(C)(C)C)cc4)o3)CC2=O)cc1 (centres undefined)	-3	8
CCOc1ccc(NC(=O)C(c2ccccc2)c2ccccc2)c([N+](=O)[O-])c1	-8	50*
CC1(C)CC(=O)C2=C(C1)N(c1ncn[nH]1)C(N)=C(C#N)C2c1cccc(Br)c1 (centres undefined)	0	0
CC(C)n1c(=O)c(NCc2cccc(F)c2)nc2ccncc21	-22	-5
COc1ccc(CN2CCCC2c2c(C)noc2C)cc1OC (centres undefined)	-2	-4
CCOC(=O)C1CCc2sc(NC(=O)C3CN(c4nc5ccccc5s4)C3)nc21 (centres undefined)	-2	40
COc1ccc2nc(NC(=O)c3cc(Cl)ccc3Cl)sc2c1	-3	-8
Cc1ccc(CNCc2csc(N3CCN(C(=O)C4CCCC4)CC3)n2)cc1	0	7
Cc1cccc(CN2CCCn3nc(C(=O)NCCc4ccco4)cc3C2=O)c1	-1	0
Cn1cc(C(=O)Nc2ccc(F)c(Cl)c2)c2c3ccccc3n(C)c2c1=O	-4	2
O=[N+]([O-])c1cccc(/C=C/c2nc(C=Nc3ccccc3Cl)c(O)o2)c1	3	9
O=C(Nc1nc(-c2cc3ccccc3oc2=O)cs1)c1ccc(Br)s1	75*	-8
O=C(NCCc1csc(C2CCN(C(=O)c3cccc(F)c3)CC2)n1)C1CCC1	1	5
CSc1ccc(C2Oc3ccccc3C3=C2C(c2cccs2)n2ncnc2N3)cc1 (centres undefined)	-5	38
